# Shown are actives, neighbours in structure and some others; about 9.3% of the full set was active somewhere.
# FLuc counter: qHTS profiling assay for firefly luciferase inhibitor/activator using purifed enzyme and Km concentrations of substrates (counterscreen for miR-21 project) | actives 6.9% (n = 360,000) | purified FLuc, Km substrates, luminescence inhibition | Potency, µM (series often up to 57.5 µM), for the others: at the highest dose activity change, negative = inhibition, most hits filed as inhibitors | Luciferin 4-monooxygenase (Photinus pyralis), P08659;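 also: plate controls were vehicle for no effect and reference inhibitor for full effect; nearly all actives have a fitted effect of over 55% in size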
# Target sequence (P08659 whole entry, looked up): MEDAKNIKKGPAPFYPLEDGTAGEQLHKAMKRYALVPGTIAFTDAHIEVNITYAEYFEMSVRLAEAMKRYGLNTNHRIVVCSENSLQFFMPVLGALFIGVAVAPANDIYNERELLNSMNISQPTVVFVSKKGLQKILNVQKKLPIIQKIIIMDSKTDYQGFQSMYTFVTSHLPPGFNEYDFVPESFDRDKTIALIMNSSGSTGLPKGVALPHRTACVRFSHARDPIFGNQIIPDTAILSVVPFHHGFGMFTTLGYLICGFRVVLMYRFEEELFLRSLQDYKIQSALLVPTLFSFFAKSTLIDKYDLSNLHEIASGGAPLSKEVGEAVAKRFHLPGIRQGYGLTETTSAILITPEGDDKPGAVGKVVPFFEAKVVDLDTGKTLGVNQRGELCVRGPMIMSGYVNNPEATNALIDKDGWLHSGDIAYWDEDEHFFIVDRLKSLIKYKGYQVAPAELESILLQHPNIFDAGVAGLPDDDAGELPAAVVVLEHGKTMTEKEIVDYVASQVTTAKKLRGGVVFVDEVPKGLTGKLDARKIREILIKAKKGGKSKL
#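 Purified P. pyralis luciferase (10nM final) with 10uM D-luciferin and 10uM ATP (Km levels) in 50mM Tris acetate pH 7.5, 10mM Mg acetate, 0.01% Tween-20, 0.05% BSA; qHTS 6-point titration, ~60 µM downward; luminescence read.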
# NPC1 promoter act: qHTS Assay for NPC1 Promoter Activators; Huh7 NPC1 promoter luciferase reporter, 24 h; Potency, µM (highest dose often 9.22 µM), without a hit: at the highest dose activation, usual class: activators; actives 2.4% (n = 320,000); AID 485313, 2010; also: % of control where 0% means no effect; nearly all actives have a fitted effect of over 60% in size
#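 Luciferase expression driven by the NPC1 promoter was measured in stably transfected Huh7 cells after a 24 h compound incubation, using a luciferase reagent and a luminescence read.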
# Rab9 promoter act: qHTS Assay for Rab9 Promoter Activators; Huh7 Rab9 promoter-luciferase reporter, luminescence, 24 h; Potency, µM (series often up to 9.22 µM), inactives show top-dose activation, negative = inhibition, most hits filed as activators; actives 2.8% (n = 320,000); also: % of control where 0% means no effect; nearly all actives have a fitted effect of over 60% in size
#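 Stable Rab9-luc Huh7, 1500 cells/well, 2 h settle; cmpd in DMSO, 24 h, 37 °C/5% CO2; luciferase reagent 10 min RT; luminescence.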
# ELG1 DNA repair: qHTS screen for small molecules that inhibit ELG1-dependent DNA repair in human embryonic kidney (HEK293T) cells expressing luciferase-tagged ELG1; actives 2.3% (n = 330,000); HEK293T ELG1-luciferase reporter, luminescence, 16 h; DNA damage induced by 5-fluorouridine; AID 504467, 2011; Potency, µM (series often up to 46.1 µM), for the others: at the highest dose activity change, negative = inhibition, usual class: inhibitors; also: % is scaled to controls: 0 for no effect and ±100 for the full control effect; nearly all actives have a fitted effect of over 55% in size
#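 Reporter activity after DNA damage by 5-fluorouridine is monitored. Compound-treated cells incubate 16 hr at 37 °C, then ONE-Glo is added for 30 min before luminescence reading.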
# SMN2 splice up: qHTS Assay for Enhancers of SMN2 Splice Variant Expression | actives 2.8% (n = 210,000) | Potency, µM (series often up to 46.1 µM), for inactives: top-dose activity change, positive = activation, actives largely listed as activators | HEK293 SMN2-luciferase splicing reporter, luminescence, 30-36 h; also: % of control where 0% means no effect; nearly all actives have a fitted effect of over 55% in size
#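 qHTS luciferase splicing reporter: luminescence rises when SMN2 exon 7 is included in transfected HEK293 cells. Compound exposure lasted 30-36 h at 37C, with 4.5 mM final sodium butyrate as control, followed by a ONE-Glo read.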
# ELG1 genotox: qHTS screen for small molecules that induce genotoxicity in human embryonic kidney (HEK293T) cells expressing luciferase-tagged ELG1; actives 1.3% (n = 330,000); Potency, µM (doses to about 46 µM), without a hit: at the top dose activity change, positive = activation, actives largely listed as activators; HEK293T ELG1-luciferase reporter, luminescence, 16 h; also: % of control where 0% means no effect; nearly all actives have a fitted effect of over 60% in size
#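 Genotoxic stress is detected as increased luminescence from luciferase-tagged ELG1 in HEK293T cells, measured with ONE-Glo after a 16 hr treatment at 37 °C.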
# Active calls of the source: *; ? = inconclusive; · = no result shown; [ ] = dose if it differs, or a comment. Calls follow the shape of the dose curve; as a rule, active = well fitted curve in the direction sought with a large enough effect; inconclusive = small, poorly fitted or top-dose-only effect, or another doubt; inactive = no such curve, though single readings can be large; an effect the other way counts as inactive or inconclusive. Potency is read from the fitted curve at half-maximal effect.
SMILES,FLuc counter,NPC1 promoter act,Rab9 promoter act,ELG1 DNA repair,SMN2 splice up,ELG1 genotox
CCN1C(=O)c2cccc3c(S(=O)(=O)NCc4ccccc4)ccc1c23,-1%,0%,1%,?,·,17%
Cc1ccccc1-c1nnc(SCCOc2ccc3c(C)cc(=O)oc3c2)o1,4%,-1%,4%,0%,-36%,-2%
COc1cccc(/C=C2\SC(=S)N(C(C(=O)O)c3ccccc3)C2=O)c1OC (centres undefined),?,0%,-4%,-5%,·,0%
CCC(=O)NNc1nc2c(C)cccc2s1,6%,-3%,-7%,19%,-18%,0%
O=C(Nc1ccc(O)cc1)c1c(O)c2c([nH]c1=O)CCCC2,6µM*,1.3µM*,0.56µM*,?,11µM*,?
CC(C)=CCN1CCN(Cc2ccc(N3CCNC3=O)cc2)CC1CCO (centres undefined),-7%,4%,12%,?,8%,8%
COC(=O)c1ccc(NC(=O)Nc2ccc(F)cc2F)cc1,7.6µM*,?,3.5µM*,?,20µM*,?
CCOc1ccc(NC(=O)c2ccc(NC(=O)CSc3nc4ccccc4c(=O)[nH]3)cc2)cc1,-6%,-8%,1%,?,9%,?
CCCC(=O)Nc1nnc(C2CCCO2)s1 (centres undefined),-3%,-1%,-2%,2%,·,-1%
COC(=O)c1ccc(N=NN2CCOCC2)cc1,17µM*,?,?,?,11µM*,?
O=C(O)CCC(=O)c1ccc2c(c1)OCCCO2,-3%,-7%,3%,10%,15%,5%
CCCCCn1nc(C)c(/C=N/NC(=O)c2ccoc2C)c1C,21µM*,?,?,?,20µM*,?
Cn1c(=O)c2c(nc(NCCc3ccccc3)n2Cc2ccc(Cl)c(Cl)c2)n(C)c1=O,-8%,·,·,·,0%,·
COc1ccccc1-n1cc(C(=O)NCC(=O)N2CCN(c3ccccc3)CC2)c2ccccc2c1=O,0.76µM*,28%,?,?,?,15%
CCCNC(=O)c1c(N)n(-c2ccc3c(c2)OCO3)c2nc3ccccc3nc12,8%,-1%,-6%,14%,-24%,?
C(=N\c1nc2ccccc2n1CCN1CCOCC1)/c1cccs1,?,-5%,0%,1%,-4%,0%
CCOc1cc(/C=N/NC(=O)CN(CCc2ccccc2)S(=O)(=O)c2ccc(NC(C)=O)cc2)ccc1O,-12%,-7%,-6%,26µM*,-12%[1.84 µM],-4%
Cc1nc(CS(=O)c2ccc(Cl)cc2)cc(N2CCOCC2)n1 (centres undefined),1%,0%,-2%,-2%,-2%,-2%
Cc1ccccc1OCc1nc2ccccc2[nH]1,4.8µM*,?,1.8µM*,?,·,?
O=C(NCc1ccco1)/C(=C/C=C/c1ccccc1)NC(=O)c1ccco1,-14%,-1%,10%,-9%,-12%,0%
COc1ccc(/C=N/NC(=O)c2nc(-c3ccccc3)n(-c3ccccc3)n2)cc1,15µM*,-5%,-7%,-24%,4%,-2%
CC(=O)c1cccc(NC(=O)C(=O)Nc2cccc3ccccc23)c1,?,?,2.5µM*,?,·,16%
CCOC(=O)CSc1ccc(S(=O)(=O)N(C)C2CCCCC2)cc1[N+](=O)[O-],-1%,2%,1%,3%,·,1%
CC1Cc2ccccc2N1S(=O)(=O)c1cccc(C(=O)NCCCO)c1 (centres undefined),2%,-14%,-2%,-3%,-22%,-5%
O=C(O)CCC(=O)Nc1ccc2c(c1)oc1ccccc12,24µM*,2%,-5%,12%,17%,15%
SMILES,FLuc counter,NPC1 promoter act,Rab9 promoter act,ELG1 DNA repair,SMN2 splice up,ELG1 genotox
CCOc1ccc2[nH]c(C(=O)N/N=C/c3ccc(OC)cc3)cc2c1,11µM*,-8%,-18%,?,·,6%
CCn1c(SCC(=O)Nc2ccccc2C(=O)OC)nnc1-c1ccc(N)cc1,3%,0%,2%,?,-19%,0%
COc1cc(/C=N/Nc2nncn2/N=C/c2ccc(O)c(OC)c2)ccc1O,0.38µM*,?,?,?,25µM*,-7%
CCn1nc(C)c(/C=N/NC(=O)Cn2nnnc2N)c1C,-2%,0%,0%,1%,·,3%
COc1ccc(/C=C/C(=O)NC(=S)NNC(=O)c2cccnc2)cc1,24µM*,-1%,-1%,1%,4%,0%
Fc1ccccc1CSc1nnc(-c2ccccc2)o1,4.8µM*,2.5µM*,3.2µM*,?,35µM*,8.2µM*
COc1cccc(CNc2ccc3[nH]c(=O)[nH]c3c2)c1OCc1ccccc1F,0%,2%,5%,9.2µM*,·,-10%
c1ccccc1,·,·,·,·,-2%,·
CCOC(=O)Cc1csc(NC(=O)c2cc3c(s2)CCCC3)n1,1.3µM*,1.4µM*,0.56µM*,15%,-2%,?
CN(C)S(=O)(=O)c1ccc(Cl)c(NC(=O)CN2CCN(Cc3ccc4c(c3)OCO4)CC2)c1,3%,2%,-10%,21µM*,·,-8%
O=C(CN1CCCc2ccccc21)N1CCc2ccccc21,-16%,1%,0%,-8%,·,1%
O=C(NCCc1ccc(Cl)cc1)c1cc2ccccn2n1,-18%,3%,17%,13%,·,3%
Cc1ccc(-c2ocnc2C(=O)Nc2ccccc2NC(=O)c2ccccn2)cc1,15µM*,0%,1%,-19%,·,-19%
CCOC(=O)c1ccc2nc(NC(NC(C)=O)(C(=O)OC)C(F)(F)F)sc2c1 (centres undefined),3%,-37%,9%,-5%,-10%,-1%
COc1cc(/C=N/N=C2/C(=O)Nc3ccccc32)cc(OC)c1O,17µM*,-1%,-1%,?,20%,2%
CN(C)S(=O)(=O)c1ccc(C(=O)Nc2ccccc2C(=O)O)cc1,12µM*,1%,3%,0%,2%,-1%
O=c1[nH]c2ccc(NCc3ccc(F)cc3)cc2[nH]1,17µM*,14%,15%,?,·,-6%
CCc1ccc(-c2ccc(SCc3ccccn3)nn2)cc1,8.5µM*,3.2µM*,?,?,?,?

# Source: PubChem BioAssay (National Center for Advancing Translational Sciences (NCATS))
